Reference: PubChem BioAssay (NCI)
Compounds without any hit were thinned out: in the full panel of roughly 79,000, 15% have a hit. Unmarked numbers belong to inactive results. Calls of active or inactive are those of the source. Rule as the data show it: active = growth inhibition above about 70%; inactive = the rest.

Legend:
[1] = NCI Yeast Anticancer Drug Screen. Data for the rad52 strain (AID 147);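 also: 0% = growth of vehicle-treated control cultures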; settings: S. cerevisiae rad52 mutant growth inhibition, active compounds read high
In short: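 Here a repair-compromised yeast strain receives each compound; its growth is then quantified and normalised to vehicle-only controls.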

[2] = NCI Yeast Anticancer Drug Screen. Data for the wt1 strain (AID 149);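 also: 0% = growth of vehicle-treated wt1 cultures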; settings: S. cerevisiae wt1 strain (SPY 50644) growth inhibition, active compounds read high
In short: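 Each compound is tested on wt1 yeast and the loss of growth versus vehicle gives the inhibition value.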

[3] = NCI Yeast Anticancer Drug Screen. Data for the rad50EPP+ strain (AID 151);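 also: 0% = growth of vehicle-treated control cultures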; settings: S. cerevisiae rad50 mutant strain, active compounds read high
In short: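 Read-out is yeast growth inhibition relative to vehicle; cells used were the rad50EPP+ strain.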

[4] = NCI Yeast Anticancer Drug Screen. Data for the mgt1 strain (AID 153); settings: S. cerevisiae mgt1 mutant growth inhibition, active compounds read high
In short: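 Measured: inhibition of mgt1 yeast growth by compound, normalized to vehicle-treated cultures.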

[5] = NCI Yeast Anticancer Drug Screen. Data for the rad50 strain (AID 155);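 also: 0% = growth of vehicle-only cultures of the same strain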; settings: S. cerevisiae rad50 strain growth inhibition, active compounds read high
In short: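 Vehicle-treated cultures provide the reference for the growth inhibition reported for compound-exposed, repair-deficient yeast.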

[6] = NCI Yeast Anticancer Drug Screen. Data for the mec2-1 strain (AID 157); settings: S. cerevisiae mec2-1 strain, active compounds read high
In short: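 Using mec2-1 yeast: add compound, measure growth, express inhibition versus vehicle-treated cultures.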

[7] = NCI Yeast Anticancer Drug Screen. Data for the rad14 strain (AID 159);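 also: 0% = growth of vehicle-treated control cultures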; settings: S. cerevisiae rad14 strain growth inhibition, active compounds read high
In short: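 Inhibition of growth is reported for a repair-deficient yeast mutant following compound treatment, calculated relative to cultures that received vehicle.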

[8] = NCI Yeast Anticancer Drug Screen. Data for the sgs1 mgt1 strain (AID 161);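 also: 0% = growth of cultures given vehicle only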; settings: S. cerevisiae sgs1 mgt1 strain, active compounds read high
In short: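 Yeast cells carrying a defined DNA-repair defect were exposed to test compounds. Growth inhibition was measured relative to vehicle-treated controls.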

[9] = NCI Yeast Anticancer Drug Screen. Data for the CLN2oe strain (AID 163);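 also: 0% = growth of vehicle-only control cultures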; settings: S. cerevisiae CLN2oe strain, active compounds read high
In short: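 Whole-cell yeast growth assay. A strain engineered for altered cell-cycle control received compound, and inhibition relative to vehicle-treated cultures was recorded.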

[10] = NCI Yeast Anticancer Drug Screen. Data for the cln2 rad14 strain (AID 165);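 also: 0% = growth equal to vehicle treated cultures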; settings: S. cerevisiae cln2 rad14 strain, active compounds read high
In short: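 Yeast strain cln2 rad14, bearing defects in cell cycle control and DNA repair, serves as the test system; values reflect growth inhibition compared with vehicle.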

[11] = NCI Yeast Anticancer Drug Screen. Data for the bub3 strain (AID 167); settings: S. cerevisiae bub3 mutant strain, active compounds read high
In short: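 Mutant yeast screening strain plus compound; vehicle-treated cultures serve as the 0% inhibition reference.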

[12] = NCI Yeast Anticancer Drug Screen. Data for the wt2 strain (AID 169); settings: S. cerevisiae wt2 strain growth inhibition, active compounds read high
In short: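 Treated yeast vs. vehicle-treated yeast: growth inhibition determined.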

[13] = NCI Yeast Anticancer Drug Screen. Data for the mlh1 strain (AID 171);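 also: 0% = growth of vehicle-treated control cultures of the same strain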; settings: S. cerevisiae mlh1 strain growth inhibition, active compounds read high
In short: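 A yeast strain with a defined genetic lesion serves as the test organism. Cultures receive compound or vehicle, and growth is measured.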

[14] = NCI Yeast Anticancer Drug Screen. Data for the sgs1 strain (AID 173);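 also: 0% = growth of vehicle-only control cultures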; settings: S. cerevisiae sgs1 mutant, active compounds read high
In short: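 A genetically defined yeast mutant is incubated with the test compound, and its growth is compared to that of the same strain given vehicle.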

[15] = NCI Yeast Anticancer Drug Screen. Data for the mlh1 rad18 strain (AID 175); settings: S. cerevisiae mlh1 rad18 strain growth inhibition, active compounds read high
In short: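 Steps: expose repair-defective yeast to compound; measure growth; express inhibition against vehicle-treated controls.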

[16] = NCI Yeast Anticancer Drug Screen. Data for the rad18 strain (AID 177); settings: S. cerevisiae rad18 mutant growth inhibition, active compounds read high
In short: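 Measured value is growth inhibition of a yeast strain bearing a DNA repair alteration, referenced to vehicle-treated cells.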

[17] = at 5.0 µM (retest, dose inferred, filed as 0.5)
[18] = at 50.0 µM (retest, dose inferred, filed as 5.0)

CN(C)CCNC(=O)c1cccc2cc([N+](=O)[O-])ccc12
growth inhibition ([1]; at 1.2 µM): 14%
growth inhibition ([1]; at 3.7 µM): 20%
growth inhibition ([1]; at 11.0 µM): 61%
growth inhibition ([1]; at 33.0 µM): 92% (active)
growth inhibition ([1]; at 100.0 µM): 96% (active)
growth inhibition ([2]; at 1.2 µM): 13%
growth inhibition ([2]; at 3.7 µM): 8%
growth inhibition ([2]; at 11.0 µM): 41%
growth inhibition ([2]; at 33.0 µM): 80% (active)
growth inhibition ([2]; at 100.0 µM): 93% (active)
growth inhibition ([3]; at 1.2 µM): 5%
growth inhibition ([3]; at 3.7 µM): 21%
growth inhibition ([3]; at 11.0 µM): 64%
growth inhibition ([3]; at 33.0 µM): 91% (active)
growth inhibition ([3]; at 100.0 µM): 95% (active)
growth inhibition ([4]; at 1.2 µM): -1%
growth inhibition ([4]; at 3.7 µM): 4%
growth inhibition ([4]; at 11.0 µM): 33%
growth inhibition ([4]; at 33.0 µM): 78% (active)
growth inhibition ([4]; at 100.0 µM): 92% (active)
growth inhibition ([5]; at 1.2 µM): 35%
growth inhibition ([5]; at 3.7 µM): 42%
growth inhibition [5, 17]: 38%
growth inhibition ([5]; at 11.0 µM): 77% (active)
growth inhibition ([5]; at 33.0 µM): 93% (active)
growth inhibition [5, 18]: 92% (active)
growth inhibition ([5]; at 50.0 µM): 86.5% (active)
growth inhibition ([5]; at 100.0 µM): 97% (active)
growth inhibition ([6]; at 1.2 µM): -6%
growth inhibition ([6]; at 3.7 µM): 8%
growth inhibition [6, 17]: 11%
growth inhibition ([6]; at 11.0 µM): 20%
growth inhibition ([6]; at 33.0 µM): 70% (active)
growth inhibition [6, 18]: 72% (active)
growth inhibition ([6]; at 50.0 µM): 82.7% (active)
growth inhibition ([6]; at 100.0 µM): 93% (active)
growth inhibition ([7]; at 1.2 µM): -1%
growth inhibition ([7]; at 3.7 µM): 10%
growth inhibition ([7]; at 11.0 µM): 47%
growth inhibition ([7]; at 33.0 µM): 80% (active)
growth inhibition ([7]; at 100.0 µM): 93% (active)
growth inhibition [8, 17]: -2%
growth inhibition [8, 18]: 68%
growth inhibition ([8]; at 50.0 µM): 84.3% (active)
growth inhibition ([9]; at 1.2 µM): 15%
growth inhibition ([9]; at 3.7 µM): 20%
growth inhibition ([9]; at 11.0 µM): 43%
growth inhibition ([9]; at 33.0 µM): 56%
growth inhibition ([9]; at 100.0 µM): 84% (active)
growth inhibition [10, 17]: 23%
growth inhibition [10, 18]: 55%
growth inhibition ([10]; at 50.0 µM): 71% (active)
growth inhibition ([11]; at 1.2 µM): -12%
growth inhibition ([11]; at 3.7 µM): -27%
growth inhibition [11, 17]: 8%
growth inhibition ([11]; at 11.0 µM): -18%
growth inhibition ([11]; at 33.0 µM): 51%
growth inhibition [11, 18]: 67%
growth inhibition ([11]; at 50.0 µM): 82.8% (active)
growth inhibition ([11]; at 100.0 µM): 85% (active)
growth inhibition ([12]; at 1.2 µM): -13%
growth inhibition ([12]; at 3.7 µM): -10%
growth inhibition ([12]; at 11.0 µM): 5%
growth inhibition ([12]; at 33.0 µM): 60%
growth inhibition ([12]; at 100.0 µM): 87% (active)
growth inhibition ([13]; at 1.2 µM): -7%
growth inhibition ([13]; at 3.7 µM): 6%
growth inhibition ([13]; at 11.0 µM): 33%
growth inhibition ([13]; at 33.0 µM): 69%
growth inhibition ([13]; at 100.0 µM): 92% (active)
growth inhibition ([14]; at 1.2 µM): 16%
growth inhibition ([14]; at 3.7 µM): 22%
growth inhibition ([14]; at 11.0 µM): 49%
growth inhibition ([14]; at 33.0 µM): 79% (active)
growth inhibition ([14]; at 100.0 µM): 93% (active)
growth inhibition [15, 17]: 18%
growth inhibition [15, 18]: 86% (active)
growth inhibition ([15]; at 50.0 µM): 45.6%
growth inhibition ([16]; at 1.2 µM): 7%
growth inhibition ([16]; at 3.7 µM): 5%
growth inhibition ([16]; at 11.0 µM): 23%
growth inhibition ([16]; at 33.0 µM): 70% (active)
growth inhibition ([16]; at 100.0 µM): 90% (active)

CCCCCCC(O)CNCc1ccnc2ccc(OC)cc12 (stereo unspecified)
growth inhibition ([1]; at 1.2 µM): 5%
growth inhibition ([1]; at 3.7 µM): 12%
growth inhibition ([1]; at 11.0 µM): 22%
growth inhibition ([1]; at 33.0 µM): 35%
growth inhibition ([1]; at 100.0 µM): 52%
growth inhibition ([2]; at 1.2 µM): 2%
growth inhibition ([2]; at 3.7 µM): 9%
growth inhibition ([2]; at 11.0 µM): 4%
growth inhibition ([2]; at 33.0 µM): 8%
growth inhibition ([2]; at 100.0 µM): 18%
growth inhibition ([3]; at 1.2 µM): 1%
growth inhibition ([3]; at 3.7 µM): 2%
growth inhibition ([3]; at 11.0 µM): 4%
growth inhibition ([3]; at 33.0 µM): 0%
growth inhibition ([3]; at 100.0 µM): 2%
growth inhibition ([4]; at 1.2 µM): 1%
growth inhibition ([4]; at 3.7 µM): 4%
growth inhibition ([4]; at 11.0 µM): 17%
growth inhibition ([4]; at 33.0 µM): 38%
growth inhibition ([4]; at 100.0 µM): 51%
growth inhibition ([5]; at 1.2 µM): 5%
growth inhibition ([5]; at 3.7 µM): 13%
growth inhibition [5, 17]: 8%
growth inhibition ([5]; at 11.0 µM): 11%
growth inhibition ([5]; at 33.0 µM): 31%
growth inhibition [5, 18]: 51%
growth inhibition ([5]; at 50.0 µM): 76.8% (active)
growth inhibition ([5]; at 100.0 µM): 54%
growth inhibition ([6]; at 1.2 µM): 4%
growth inhibition ([6]; at 3.7 µM): 13%
growth inhibition [6, 17]: 7%
growth inhibition ([6]; at 11.0 µM): 15%
growth inhibition ([6]; at 33.0 µM): 29%
growth inhibition [6, 18]: 43%
growth inhibition ([6]; at 50.0 µM): 53.4%
growth inhibition ([6]; at 100.0 µM): 46%
growth inhibition ([7]; at 1.2 µM): 13%
growth inhibition ([7]; at 3.7 µM): 32%
growth inhibition ([7]; at 11.0 µM): 33%
growth inhibition ([7]; at 33.0 µM): 33%
growth inhibition ([7]; at 100.0 µM): 49%
growth inhibition [8, 17]: 23%
growth inhibition [8, 18]: 61%
growth inhibition ([8]; at 50.0 µM): 83.5% (active)
growth inhibition ([9]; at 1.2 µM): 9%
growth inhibition ([9]; at 3.7 µM): 12%
growth inhibition ([9]; at 11.0 µM): 39%
growth inhibition ([9]; at 33.0 µM): 49%
growth inhibition ([9]; at 100.0 µM): 56%
growth inhibition [10, 17]: 14%
growth inhibition [10, 18]: 43%
growth inhibition ([10]; at 50.0 µM): 72.2% (active)
growth inhibition ([11]; at 1.2 µM): 1%
growth inhibition ([11]; at 3.7 µM): 8%
growth inhibition [11, 17]: 20%
growth inhibition ([11]; at 11.0 µM): 24%
growth inhibition ([11]; at 33.0 µM): 44%
growth inhibition [11, 18]: 63%
growth inhibition ([11]; at 50.0 µM): 83.7% (active)
growth inhibition ([11]; at 100.0 µM): 63%
growth inhibition ([12]; at 1.2 µM): 4%
growth inhibition ([12]; at 3.7 µM): 8%
growth inhibition ([12]; at 11.0 µM): 9%
growth inhibition ([12]; at 33.0 µM): 14%
growth inhibition ([12]; at 100.0 µM): 28%
growth inhibition ([13]; at 1.2 µM): 5%
growth inhibition ([13]; at 3.7 µM): 9%
growth inhibition ([13]; at 11.0 µM): 15%
growth inhibition ([13]; at 33.0 µM): 18%
growth inhibition ([13]; at 100.0 µM): 35%
growth inhibition ([14]; at 1.2 µM): 6%
growth inhibition ([14]; at 3.7 µM): 12%
growth inhibition ([14]; at 11.0 µM): 18%
growth inhibition ([14]; at 33.0 µM): 29%
growth inhibition ([14]; at 100.0 µM): 56%
growth inhibition [15, 17]: 21%
growth inhibition [15, 18]: 61%
growth inhibition ([15]; at 50.0 µM): 52.2%
growth inhibition ([16]; at 1.2 µM): 7%
growth inhibition ([16]; at 3.7 µM): 12%
growth inhibition ([16]; at 11.0 µM): 8%
growth inhibition ([16]; at 33.0 µM): 19%
growth inhibition ([16]; at 100.0 µM): 30%
